A short description of test [1]: qHTS assay to identify small molecule antagonists of the thyroid receptor (TR) signaling pathway - cell viability counter screen (AID 743064). Note: nearly all actives have a fitted effect of over 50% in size. A digest of the protocol:
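In rat pituitary GH3.TRE-Luc reporter cells co-exposed to compound and 1 nM T3 for 23.5 h, cytotoxicity was assessed with CellTiter-Fluor in the same wells, read by fluorescence.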

Test [2] can be described thus: qHTS assay to identify small molecule antagonists of the thyroid receptor (TR) signaling pathway (AID 743065). Note: series mostly up to about 70 µM; nearly all actives have a fitted effect of over 55% in size. A digest of the protocol:
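GH3.TRE-Luc rat pituitary cells (two TREs driving luciferase) were dosed with compound, then stimulated with 1 nM T3 (final) for 23.5 h at 37 C. ONE-Glo luminescence was the read-out, with CellTiter-Fluor fluorescence as the cytotoxicity counter-screen.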
Background: Quantitative high-throughput screening tests each substance at several concentrations.

Test [3] has as its system thyroid hormone receptor (rat, GH3 cells). In words: qHTS assay to identify small molecule agonists of the thyroid receptor (TR) signaling pathway (AID 743066; calls by dose curve).
The target in test [4] is Estrogen receptor (Homo sapiens) (UniProt P03372). As to the kind of experiment: qHTS assay to identify small molecule antagonists of the estrogen receptor alpha (ER-alpha) signaling pathway (AID 743069; active = well fitted curve in the direction sought with a large enough effect in the signal ratio in the repeat runs, not every such curve was filed as active; the % refers to the signal ratio). In a few lines:
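In this cell-based reporter format, GripTite HEK293 cells harbouring ER-alpha-UAS-bla were grown overnight with 2% charcoal-stripped FBS, dosed with DMSO-dissolved compounds, then challenged with 17beta-estradiol. After 18 hr at 37C, beta-lactamase activity was detected by FRET fluorescence.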

The nature of test [5]: qHTS assay to identify small molecule antagonists of the estrogen receptor alpha (ER-alpha) signaling pathway - cell viability counter screen (AID 743074; calls by dose curve; note: nearly all actives have a fitted effect of over 45% in size).
The target of test [6] is Estrogen receptor (Homo sapiens) (UniProt P03372). As to the kind of experiment: qHTS assay to identify small molecule agonists of the estrogen receptor alpha (ER-alpha) signaling pathway (AID 743075; calls by dose curve; note: potency is the fitted concentration of half-maximal effect).
Estrogen receptor (Homo sapiens), sequence (P03372 whole entry, looked up): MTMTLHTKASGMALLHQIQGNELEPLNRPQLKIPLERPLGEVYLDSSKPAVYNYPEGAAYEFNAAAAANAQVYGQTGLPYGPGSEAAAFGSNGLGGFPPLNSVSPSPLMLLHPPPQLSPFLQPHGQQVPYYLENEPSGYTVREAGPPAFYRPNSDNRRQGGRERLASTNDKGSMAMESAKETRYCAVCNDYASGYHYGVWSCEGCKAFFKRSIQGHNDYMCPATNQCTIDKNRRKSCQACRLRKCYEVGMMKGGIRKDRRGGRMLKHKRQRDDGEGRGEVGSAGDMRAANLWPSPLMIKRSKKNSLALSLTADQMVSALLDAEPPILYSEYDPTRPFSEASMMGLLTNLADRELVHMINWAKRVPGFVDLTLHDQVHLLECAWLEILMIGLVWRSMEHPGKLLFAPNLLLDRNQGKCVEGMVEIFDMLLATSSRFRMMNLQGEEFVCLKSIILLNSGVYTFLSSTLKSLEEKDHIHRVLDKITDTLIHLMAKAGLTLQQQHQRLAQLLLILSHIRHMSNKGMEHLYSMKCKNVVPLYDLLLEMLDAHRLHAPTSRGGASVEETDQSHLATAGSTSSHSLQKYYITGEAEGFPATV
Test [7] shares this target. In words: qHTS assay to identify small molecule agonists of the estrogen receptor alpha (ER-alpha) signaling pathway using the BG1 cell line (AID 743079). Note: nearly all actives have a fitted effect of over 20% in size. Note: potency is the fitted concentration of half-maximal effect.
Test [8] can be described thus: qHTS assay to identify small molecule antagonists of the estrogen receptor alpha (ER-alpha) signaling pathway using the BG1 cell line (AID 743080; calls by dose curve;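 note: BG1 cells stimulated with 17beta-estradiol alongside compound; series mostly up to about 70 µM; nearly all actives have a fitted effect of over 25% in size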). In a few lines:
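BG1-Luc-4E2 cells (endogenous full-length ER-alpha, 4xERE luciferase) hormone-starved 5 days in charcoal-stripped FBS, plated 4,000/well for 24 h, then compound plus 17beta-estradiol for 21.5 h at 37 C; ONE-Glo luminescence read.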

Test [9] in a line: qHTS assay to identify small molecule antagonists of the estrogen receptor alpha (ER-alpha) signaling pathway using the BG1 cell line - cell viability counter screen (AID 743081).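 Note: compound given together with 17beta-estradiol as the ER stimulus; series mostly up to about 70 µM; nearly all actives have a fitted effect of over 45% in size.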
A further test deals with Aromatase (Homo sapiens) (UniProt P11511). As to the kind of experiment: qHTS assay to identify aromatase inhibitors (AID 743083). Note: series mostly up to about 70 µM; nearly all actives have a fitted effect of over 55% in size.
Aromatase (Homo sapiens), sequence (P11511 whole entry, looked up): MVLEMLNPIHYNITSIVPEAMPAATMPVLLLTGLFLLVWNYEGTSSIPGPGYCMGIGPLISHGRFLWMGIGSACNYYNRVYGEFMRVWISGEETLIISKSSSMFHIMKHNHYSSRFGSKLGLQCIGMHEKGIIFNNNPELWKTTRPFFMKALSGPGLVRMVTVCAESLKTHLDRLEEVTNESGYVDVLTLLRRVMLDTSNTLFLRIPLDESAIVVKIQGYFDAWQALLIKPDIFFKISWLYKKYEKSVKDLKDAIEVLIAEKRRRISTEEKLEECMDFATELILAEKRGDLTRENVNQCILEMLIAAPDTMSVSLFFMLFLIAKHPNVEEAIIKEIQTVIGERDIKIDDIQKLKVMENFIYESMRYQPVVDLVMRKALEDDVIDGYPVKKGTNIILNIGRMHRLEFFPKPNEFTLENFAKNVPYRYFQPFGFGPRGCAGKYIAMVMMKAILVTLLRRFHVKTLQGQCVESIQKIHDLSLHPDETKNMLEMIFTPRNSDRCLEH
Test [10] is described as follows: qHTS assay to identify aromatase inhibitors - cell viability counter screen (AID 743084).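 Note: cells stimulated with testosterone during compound exposure; nearly all actives have a fitted effect of over 55% in size.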 Note: potency is the fitted concentration of half-maximal effect.
Test [11] can be described thus: qHTS assay to identify small molecule that activate the aryl hydrocarbon receptor (AhR) signaling pathway - cell viability counter screen (AID 743086).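 Note: HepG2 liver cells carrying the AhR DRE luciferase reporter; series mostly up to about 70 µM; nearly all actives have a fitted effect of over 45% in size.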 In a few lines: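 HepG2-AhR-luc (HG2L7.5c1) cells, 4000/well, treated 24 h at 37 C with compound; viability measured as CellTiter-Fluor fluorescence after 30 min in the same wells as the luciferase read.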
For test [12], the target named is Peroxisome proliferator-activated receptor gamma (Homo sapiens) (UniProt P37231). As to the kind of experiment: qHTS assay to identify small molecule agonists of the peroxisome proliferator-activated receptor gamma (PPARg) signaling pathway (AID 743094; active = well fitted activation curve with a large enough effect in the signal ratio in the repeat runs, not every such curve was filed as active; the % refers to the signal ratio). A digest of the protocol:
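Cell-based bla reporter, HEK293H background, PPARg-driven UAS. Pre-incubation 5 h, 37C, 5% CO2. Compound 17 h, 37C. Substrate 1 h RT; fluorescence.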

The target is the same in test [13]. As to the kind of experiment: qHTS assay to identify small molecule antagonists of the peroxisome proliferator-activated receptor gamma (PPARg) signaling pathway (AID 743191; calls by dose curve; note: series mostly up to about 63 µM; nearly all actives have a fitted effect of over 30% in size). A digest of the protocol: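 GeneBLAzer PPARg UAS-bla HEK293H cells, 5 h post-plating, exposed to compounds 17 h at 37C. LiveBLAzer B/G FRET substrate added for 1 h at room temperature; beta-lactamase reporter read by fluorescence intensity.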

Test [14] is described as follows: qHTS assay to identify small molecule antagonists of the peroxisome proliferator-activated receptor gamma (PPARg) signaling pathway - cell viability counter screen (AID 743194). Note: nearly all actives have a fitted effect of over 55% in size. A digest of the protocol: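 Cytotoxicity counter screen in PPARg-bla HEK293H cells, same wells as reporter assay. Compounds plus 50 nM rosiglitazone (final) for 17 h at 37 C, then viability read by CellTiter-Glo luminescence.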

The nature of test [15]: qHTS assay for small molecule agonists of the antioxidant response element (ARE) signaling pathway (AID 743202; active = well fitted activation curve with a large enough effect in the signal ratio in the repeat runs, not every such curve was filed as active; the % refers to the signal ratio; note: potency is the fitted concentration of half-maximal effect). A digest of the protocol: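 HepG2 ARE-bla cells; 16 h treatment at 37 C; FRET-based beta-lactamase fluorescence read after 2 h substrate incubation at room temperature.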
The nature of test [16]: qHTS assay for small molecule agonists of the antioxidant response element (ARE) signaling pathway - cell viability counter screen (AID 743203; calls by dose curve; note: nearly all actives have a fitted effect of over 55% in size). A digest of the protocol:
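Measured in the same wells as the beta-lactamase ARE reporter, this read-out is CellTiter-Glo luminescence from HepG2 ARE-bla cells given compounds for 16 hrs.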

Test [17] can be described thus: qHTS assay for small molecule activators of the heat shock response signaling pathway - cell viability counter screen (AID 743209). Note: nearly all actives have a fitted effect of over 50% in size. In a few lines: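 Same-well multiplex: after 2.5 h room-temperature incubation with LiveBLAzer B/G substrate and fluorescence reading, CellTiter-Glo reagent was added to HSE-bla HeLa cells that had received compound for 5 h at 37 C; luminescence read after 30 min.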

Test [18] can be described thus: qHTS assay for small molecule activators of the heat shock response signaling pathway (AID 743210; active = well fitted activation curve with a large enough effect in the signal ratio in the repeat runs, with a control signal flat, not every such curve was filed as active; the % refers to the signal ratio;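 note: HeLa cells with beta-lactamase reporter driven by heat shock elements; series mostly up to about 63 µM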). A digest of the protocol:
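Following overnight attachment, HSE-bla HeLa cells received test compounds for 5 h at 37 C; beta-lactamase activity was then detected via FRET substrate fluorescence.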

Test [19] has as its target Aryl hydrocarbon receptor (Homo sapiens) (UniProt P35869). In words: qHTS assay to identify small molecule that activate the aryl hydrocarbon receptor (AhR) signaling pathway (AID 743085).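 For activation: HG2L7.5c1 human HepG2 liver cells with stably integrated DRE-driven firefly reporter; series mostly up to about 70 µM.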 Note: nearly all actives have a fitted effect of over 15% in size. Note: potency is the fitted concentration of half-maximal effect. A digest of the protocol: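 AhR agonist activity is inferred from enhanced light output of a DRE-controlled firefly luciferase reporter in HepG2 cells, measured with ONE-Glo following 24 h treatment at 37C.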

SMILES strings stand for the structures. “And” between values parts separate entries of the source, which are not always exact repeats. Equal entries are not always repeated. Results filed as inconclusive are left out. More than one record can exist for a structure, and the calls need not agree. The source made the active and inactive calls. Unless noted, calls come from the whole dose curve; as a rule, active = well fitted curve in the direction sought with a large enough effect in the repeat runs; inconclusive = weak or mixed curves; inactive = no such curve, though single readings can be large; an effect the other way counts as inactive or inconclusive.

Aryl hydrocarbon receptor (Homo sapiens), sequence (P35869 whole entry, looked up): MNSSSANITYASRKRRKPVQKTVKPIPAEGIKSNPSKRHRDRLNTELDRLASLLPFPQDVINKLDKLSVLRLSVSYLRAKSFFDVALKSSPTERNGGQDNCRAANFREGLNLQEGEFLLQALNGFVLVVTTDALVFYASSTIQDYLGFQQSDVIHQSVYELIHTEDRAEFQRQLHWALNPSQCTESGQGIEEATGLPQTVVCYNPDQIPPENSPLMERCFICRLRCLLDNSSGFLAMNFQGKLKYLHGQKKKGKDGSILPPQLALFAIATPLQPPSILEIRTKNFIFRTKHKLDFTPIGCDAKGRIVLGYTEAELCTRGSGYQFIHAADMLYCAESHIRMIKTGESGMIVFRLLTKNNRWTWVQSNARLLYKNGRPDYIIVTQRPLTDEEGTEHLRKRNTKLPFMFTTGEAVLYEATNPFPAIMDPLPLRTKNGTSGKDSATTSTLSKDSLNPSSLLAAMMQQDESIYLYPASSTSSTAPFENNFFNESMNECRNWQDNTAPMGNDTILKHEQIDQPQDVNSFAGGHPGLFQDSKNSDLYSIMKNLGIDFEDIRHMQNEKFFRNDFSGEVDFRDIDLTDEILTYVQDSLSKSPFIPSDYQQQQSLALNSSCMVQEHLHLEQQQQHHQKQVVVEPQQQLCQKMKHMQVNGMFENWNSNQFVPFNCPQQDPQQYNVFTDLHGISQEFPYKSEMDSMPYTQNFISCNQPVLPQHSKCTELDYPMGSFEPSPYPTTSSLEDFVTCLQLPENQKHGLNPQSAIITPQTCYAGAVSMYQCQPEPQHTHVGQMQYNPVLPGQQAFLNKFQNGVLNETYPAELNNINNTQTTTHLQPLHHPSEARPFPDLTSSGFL
Peroxisome proliferator-activated receptor gamma (Homo sapiens), sequence (P37231 whole entry, looked up): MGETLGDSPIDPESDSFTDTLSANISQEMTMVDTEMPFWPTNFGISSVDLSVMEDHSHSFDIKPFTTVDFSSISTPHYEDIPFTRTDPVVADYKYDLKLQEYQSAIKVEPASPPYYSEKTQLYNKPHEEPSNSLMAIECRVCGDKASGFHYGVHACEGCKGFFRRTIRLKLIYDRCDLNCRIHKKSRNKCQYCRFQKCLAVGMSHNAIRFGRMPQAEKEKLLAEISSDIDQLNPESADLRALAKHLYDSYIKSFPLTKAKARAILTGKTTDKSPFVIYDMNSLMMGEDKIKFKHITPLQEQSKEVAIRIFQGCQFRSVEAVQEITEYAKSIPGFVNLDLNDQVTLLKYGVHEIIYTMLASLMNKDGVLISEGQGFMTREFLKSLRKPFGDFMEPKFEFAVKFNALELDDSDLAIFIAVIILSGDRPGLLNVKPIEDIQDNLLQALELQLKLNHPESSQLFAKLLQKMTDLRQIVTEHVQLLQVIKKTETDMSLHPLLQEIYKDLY

For `CN(C)Cc1cc(CN(C)C)c(O)c(CN(C)C)c1`, the Potency result in test [1], in test [2], in test [4], in test [6], in test [7] and in test [8] was “inactive” each time. Moreover, the Potency result (in test [9]; with Aromatase (Homo sapiens); in test [10]; in test [11]; in [12]; in test [13]) was “inactive” throughout. The Potency result in test [14], in test [15] and in test [16] was “inactive” throughout. The compound was classed as inactive in test [3], in test [5], in test [17] and in [18].
Turning to `Cc1cnc(NC(=O)C2=C(O)c3ccccc3S(=O)(=O)N2C)s1`, the Potency result in test [1], in test [2], in test [4], in [6], in [8] and in test [9] was “inactive” throughout. Further, the Potency result (in the test with Aromatase (Homo sapiens); in test [10]; in [11]; in [12]; in test [13]; in test [14]) was “inactive” throughout. Besides, the Potency result in [16] is “inactive”. Further, the compound was classed as inactive in [3], in test [5], in test [17] and in test [18]. Also, the Potency entry in [7] is “inactive and 21.1 µM (active)”; in [19], “inactive and 61.1 µM (active)”.
Turning to `CC1(C)O[C@@H]2[C@@H](CO[C@@]3(COS(N)(=O)=O)OC(C)(C)O[C@@H]23)O1`, the Potency entry in test [1], in test [2], in test [4], in [6], in test [7] and in test [8] was “inactive” throughout. The Potency entry (in [9]; with Aromatase (Homo sapiens); in test [10]; in test [11]; in test [12]; in test [13]) was “inactive” in each case. Moreover, the Potency entry in [14], in test [15] and in [16] was “inactive” in each case. The compound was classed as inactive in test [3], in test [5], in [17] and in test [18].
On to `CC(=O)OC/C=C(C)/C=C/C=C(C)/C=C/C1=C(C)CCCC1(C)C`, for which the Potency entry in [1], in test [2], in test [4], in [7], in [8] and in test [9] was “inactive” each time. Besides, the Potency entry (with Aromatase (Homo sapiens); in test [11]; in test [12]; in test [13]; in test [14]; in [16]) was “inactive” in each case. In addition, the compound was called inactive in [3], in test [5] and in [17]. The Potency entry in [6] was “inactive and 33.8 µM [activator] (active)”; in test [10], “inactive and 66.9 µM (active) and 61.1 µM (active)”; in [15], 59.6 µM (active).
For `COC(=O)c1ccc(O)cc1`, the Potency entry in test [1], in test [2], in [4], in test [6], in test [7] and in test [8] was “inactive” in each case. For the same compound, the Potency result (in test [9]; with Aromatase (Homo sapiens); in [10]; in [19]; in [11]; in test [12]) was “inactive” in each case. In addition, the Potency result in test [13], in test [14], in test [15] and in [16] was “inactive” in each case. Besides, the compound was classed as inactive in [3], in test [5], in [17] and in [18].
With `NC(=O)OCC(COC(N)=O)c1ccccc1`, the Potency result in test [1], in test [2], in test [4], in test [6], in [7] and in [8] was “inactive” in each case. For the same compound, the Potency result (in test [9]; with Aromatase (Homo sapiens); in test [10]; in [19]; in test [11]; in test [14]) was “inactive” each time. Further, the Potency result in test [16] is “inactive”. Also, the compound was classed as inactive in [3], in test [5], in [17] and in [18].
In the case of `C=CC(=O)NC(C)(C)CS(=O)(=O)O`, the Potency result in test [1], in test [2], in [4], in [6], in [7] and in test [8] was “inactive” throughout. For the same compound, the Potency result (in test [9]; with Aromatase (Homo sapiens); in test [10]; in test [19]; in test [11]; in test [12]) was “inactive” each time. For the same compound, the Potency result in test [13], in [14], in [15] and in test [16] was “inactive” in each case. Besides, the result in test [3], in test [5], in test [17] and in test [18] was inactive.

Source of the values: PubChem BioAssay (Tox21).
